# According to publication PMC5540273 (PLoS ONE, 2017):
# How the values were obtained:
# Conditions in all cases: concentration: 1 μM, replicates: in singlicate; n = 1
# [1] = test system: NEK5
# [2] = test system: NEK6
# [3] = test system: NEK7
# [4] = test system: NEK9
# [5] = test system: T1, NIK
# T1 construct: gene MAP3K14
# [6] = test system: T2, NIM1
# T2 construct: gene MGC42105
# [7] = test system: NLK
# [8] = test system: T3, OSR1
# T3 construct: gene OXSR1
# [9] = test system: PAK1
# [10] = test system: PAK2
# [11] = test system: PAK3
# [12] = test system: PAK4
# [13] = test system: PAK6
# [14] = test system: PAK7
# [15] = test system: T4, PCTK1
# T4 construct: gene CDK16
# [16] = test system: T5, PCTK2
# T5 construct: gene CDK17
# [17] = test system: T6, PCTK3
# T6 construct: gene CDK18
# [18] = test system: PDGFRA
# [19] = test system: PDGFRB
# [20] = test system: PDPK1
# 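Also: KINOMEscan kinase panel screen.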
Compound,%Inh [1] [%],%Inh [2] [%],%Inh [3] [%],%Inh [4] [%],%Inh [5] [%],%Inh [6] [%],%Inh [7] [%],%Inh [8] [%],%Inh [9] [%],%Inh [10] [%],%Inh [11] [%],%Inh [12] [%],%Inh [13] [%],%Inh [14] [%],%Inh [15] [%],%Inh [16] [%],%Inh [17] [%],%Inh [18] [%],%Inh [19] [%],%Inh [20] [%]
O=C(Nc1n[nH]c2cc(-c3ccsc3)ccc12)C1CC1 [SB-732932],0,12,6,0,26,5,46,27,9,45,0,22,7,0,13,31,8,57,80,0
COC(=O)C(Cc1ccccc1)NC(=O)NC1CCN(c2ccnc(Nc3ccc(F)cc3)n2)C1 (stereo not drawn) [GSK1379714],12,0,0,17,50,33,6,5,9,5,16,0,0,7,5,9,0,7,23,4
COc1cc2ncnc(Nc3cccc(Br)c3)c2cc1OC.Cl [GI230329],11,0,0,4,29,26,33,16,29,20,0,0,0,12,0,0,2,0,16,11
COc1cccc(CNC(=O)NC2CCN(c3ccnc(Nc4ccc(F)cc4)n3)C2)c1 (stereo not drawn) [GSK1379723],21,0,2,0,24,14,3,10,1,0,38,0,0,0,10,0,14,7,15,0
CC(=O)c1c(C)c2cnc(Nc3ccc(N4CCNCC4)cn3)nc2n(C2CCCC2)c1=O,1,0,0,0,3,0,29,0,0,0,6,0,0,0,0,10,8,0,0,0
COc1ccc(Nc2nccc(N3CCC(NC(=O)C(C)c4ccc(Cl)cc4)C3)n2)cc1 (stereo not drawn) [GSK1379735],32,0,6,2,12,13,14,0,16,38,71,0,0,6,0,10,9,0,34,4
COc1cccc(NC(=O)Nc2ccc(C)c(-c3ccc(C(=O)Nc4ccncc4)cc3)c2)c1 [GSK1398474],2,3,0,12,0,0,30,6,29,16,27,0,0,26,0,11,13,48,100,27
COc1nccc(-c2c(-c3ccc(F)cc3)ncn2CCCN2CCOCC2)n1 [SB-282852],0,0,0,0,18,34,0,0,0,0,0,0,9,7,6,0,0,17,0,0
CNC(=O)c1ccc(C)c(-n2c(C)cc(OCc3ccc(F)cc3F)c(Br)c2=O)c1,0,0,2,0,0,0,0,0,2,0,0,0,0,0,0,0,0,0,0,0
Cc1cnc(N)c(/C=C/c2cncc(C(=O)NCCc3ccc(Cl)cc3Cl)c2)c1.Cl [GSK190937],9,0,0,0,10,18,7,0,4,10,0,0,0,7,1,0,0,96.4,98.8,0
CNc1nc(-c2ccc3c(N)n[nH]c3c2)cc(N2C[C@@H](C(=O)Nc3ccccc3)CC[C@H]2C)n1 [GSK2298859],7,0,0,4,0,0,0,10,0,0,0,0,2,20,2,0,9,0,10,83
CC(=O)c1c(C)c2cnc(Nc3ccn(C)n3)nc2n(C2CCCC2)c1=O,18,0,0,0,0,2,25,0,0,0,0,0,0,0,0,0,100,0,0,0
CN1c2ccc(-c3ccc(C(N)=O)cc3)cc2-c2[nH]ncc2S1(=O)=O,0,0,0,0,12,0,8,0,11,22,0,5,0,0,0,0,0,0,0,21
CC(C)c1ccc(O)cc1Nc1ccnc2ccc(C(F)(F)F)cc12 [GW482059],0,0,0,0,0,0,0,1,0,6,0,0,0,0,2,0,0,3,10,18
O=C1NC(=O)C(c2ccc(Cl)cc2)=C1Nc1ccc(O)cc1 [SB-340867],0,0,11,0,0,0,0,0,0,7,0,0,0,0,0,4,0,0,0,17
NS(=O)(=O)c1cccc(N/C=C2\C(=O)Nc3ccc(S(=O)(=O)Cc4c(Cl)cccc4Cl)cc32)c1 [GSK398099],26,0,0,13,2,0,20,9,0,0,0,0,5,4,6,0,21,0,20,0
Cc1ccc(-c2nc(Nc3ccncc3)c3ccccc3n2)s1 [GSK189015],9,1,16,15,4,0,53,9,11,11,6,4,8,0,7,0,30,0,22,26
O=c1cc(N2CCOCC2)nc2n(Cc3cccc(Cl)c3Cl)c3ccccc3n12 [GSK2299009],30,4,20,24,0,2,25,11,0,5,42,0,21,12,8,8,20,0,51,0
Nc1ncnc2occ(-c3ccc4c(c3)CCN4C(=O)Cc3cc(F)ccc3F)c12 [GSK2645446],22,0,0,4,17,8,0,0,0,4,0,0,0,12,2,0,2,0,50,0
COc1ccc2cc(-c3nc(-c4ccccc4C(C)C)[nH]c3-c3ccncc3)ccc2c1 [SB-660566],0,2,0,4,0,13,29,3,25,28,30,0,0,0,51,0,2,0,7,0
COc1ccc(CSc2nnc(-c3ccc4c(c3)CCO4)o2)cc1,0,0,0,0,0,0,0,0,18,9,0,0,0,0,0,5,0,0,0,0
